The assay is described as follows: activators of LNCaP cell differentiation, retest, confirmation, side scatter shift, flow cytometry (AID 1069).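 Further: LNCaP human prostate cancer cells in low-serum medium with charcoal-stripped FBS; percent of cells with raised granularity gated so DMSO controls show 10%.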 The note with it: 4 d, side scatter shift, at 10 µM, stronger effect = higher value.
For `CCCS(=O)(=O)N1CCCC(C(=O)NCCCN2CCN(c3ccc(F)cc3)CC2)C1` (stereo not given), the side scatter shift stood at 12.3%.

Take `CCn1c(=N)n(CC(O)COc2cccc(C)c2)c2ccccc21` (stereo not given): the side scatter shift turned out to be 9.75%.

In the case of `CC(C)(C)OC(=O)N1CCC(C(=O)N2CCCCCC2)CC1`, the side scatter shift was determined as 7.5%.

Consider `O=C(NCCCN1CCN(c2cccc(Cl)c2)CC1)C1CCC(=O)N1Cc1ccccc1Cl` (stereo not given), for which the side scatter shift turned out to be 11.4%.

Turning to `Cc1oc(-c2cccc(Cl)c2)nc1CN1CCC(C(=O)NCc2cccnc2)CC1`, the side scatter shift came to 8.3%.

Consider `O=c1cc(N2CCN(c3ccc(F)cc3)CC2)[nH]c(=O)n1C1CCCCC1`, for which the side scatter shift is 5.4%.

Turning to `CCN1C=C(Cc2cccs2)C2=C(C1)C(c1cccs1)C(C#N)=C(N)O2` (stereo not given), the side scatter shift was determined as 5.2%.

`Cc1oc(-c2ccc(Cl)cc2)nc1CN1CCC(C(=O)N2CCN(Cc3ccccc3)CC2)CC1`: the side scatter shift is 53.7%.

In the case of `Cc1ccc(Cn2c(C(=O)NCCCN3CCOCC3)cc3sccc32)cc1`, the side scatter shift was determined as 10.8%.

As to `Cc1oc(-c2ccc(Cl)cc2)nc1CN1CCC(C(=O)NCc2cccnc2)CC1`, the side scatter shift amounted to 5.8%.

`O=C(CSc1nc2sc3c(c2c(=O)n1-c1ccccc1)CCCC3)NCc1ccco1`: the side scatter shift was 4.3%.

With `Cc1oc(-c2cccc(Cl)c2)nc1CN1CCCC(C(=O)NC(C)c2ccc3c(c2)OCCO3)C1` (stereo not given), the side scatter shift worked out at 1.65%.

For `Cc1ccc(C)c(N2CCN(C(=O)CCNC(=O)Cn3ccc4ccccc4c3=O)CC2)c1`, the side scatter shift amounted to 10%.

`Cc1ccc(-c2noc(CCC(=O)NC3CCN(Cc4ccccc4)CC3)n2)cc1`: the side scatter shift came to 4.5%.

For the compound `Cc1ccccc1-c1nc(CN2CCCC(C(=O)NCc3cccnc3)C2)c(C)o1` (stereo not given), the side scatter shift stood at 7.35%.

For the compound `COc1ccc(-c2oc3ncn(CCN4CCOCC4)c(=N)c3c2-c2ccc(OC)cc2)cc1`, the side scatter shift was 19.7%.

For `CCOC(=O)N1CCN(C(=O)CN(c2cccc(C(F)(F)F)c2)S(=O)(=O)c2ccccc2)CC1`, the side scatter shift stood at 5.4%.

Consider `CCN1CCN(C(c2cccs2)C(C)NS(=O)(=O)c2ccc(Br)cc2)CC1` (stereo not given), for which the side scatter shift was 17.8%.

As to `CCn1c(=O)cc(SCC(=O)NCCCN2CCN(c3ccc(F)cc3)CC2)c2ccccc21`, the side scatter shift came out at 21.6%.

As for `Cc1ccc2c(c1)-c1c(cnn1CC(=O)Nc1ccccc1N1CCN(C)CC1)CO2`, the side scatter shift is 38%.

These data come from PubChem BioAssay AID1069 (NMMLSC, 2008).
